Screening results deposited in PubChem BioAssay by National Center for Advancing Translational Sciences (NCATS).
ALDH1A1 block – blocks purified human ALDH1A1 activity | Purified ALDH1A1, NADH fluorescence, propionaldehyde substrate | Potency, µM (highest dose often 75.3 µM), actives largely listed as inhibitors | AID 1030 | 7.3% of 220,000 active
Target sequence (P00352 whole entry, looked up): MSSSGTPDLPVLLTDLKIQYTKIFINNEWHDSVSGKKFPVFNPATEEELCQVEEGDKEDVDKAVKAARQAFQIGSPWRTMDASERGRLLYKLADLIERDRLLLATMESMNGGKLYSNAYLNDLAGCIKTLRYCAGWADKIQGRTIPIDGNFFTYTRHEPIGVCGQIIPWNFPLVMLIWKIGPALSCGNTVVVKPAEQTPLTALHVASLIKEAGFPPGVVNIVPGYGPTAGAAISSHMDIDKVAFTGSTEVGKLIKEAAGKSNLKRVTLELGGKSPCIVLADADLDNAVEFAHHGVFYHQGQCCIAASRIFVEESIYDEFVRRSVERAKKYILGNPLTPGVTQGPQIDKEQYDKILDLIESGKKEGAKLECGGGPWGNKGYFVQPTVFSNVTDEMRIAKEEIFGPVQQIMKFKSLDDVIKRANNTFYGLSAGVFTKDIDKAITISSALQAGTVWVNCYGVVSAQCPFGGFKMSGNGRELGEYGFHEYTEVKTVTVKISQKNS
PNC inhibitor – perinucleolar compartment assembly inhibition; PC3M PTB-GFP, PNC prevalence imaging, 16 h; stronger effect = lower value; activity change (PNC), negative = inhibition, % at 10 µM; 3.1% of 140,000 active; AID 2417;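 active = readout at or below -70, meaning at least 70% loss of cells showing the perinucleolar compartment, a nuclear body marking cancer cells; inconclusive = readout between -30 and a set limit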
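Compounds are pinned in duplicate onto adhered PC3M cells stably expressing GFP-tagged PTB and incubated 16 h at 37 C. Cells are then fixed, nuclei stained with Hoechst, and PNC-positive cells counted.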
LMNA splice mod – modulators of lamin A splicing; HeLa LMNA splicing GFP/RFP minigene ratio, 48 h; Potency, µM (doses to about 46.1 µM), actives largely listed as inhibitors; 0.01% of 200,000 active; active = well fitted inhibition curve with a large enough effect in the signal ratio, with a control signal flat, not every such curve was filed as active; inconclusive = small, poorly fitted or top-dose-only effect, or effect the other way, or a change in a side signal; the % refers to the signal ratio
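S3 HeLa stable clones carrying a lamin A-EGFP splicing minigene plus DsRed2 were seeded at 600 cells/well in Opti-MEM with 2% FBS, pin-dosed and incubated 48 h at 37°C. Acumen cytometry (488 nm) gave the GFP/RFP total-intensity ratio.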
HPGD block – blocks human HPGD enzyme activity. AID 894. Potency, µM, actives largely listed as inhibitors. 4.3% of 150,000 active. purified HPGD, NADH fluorescence kinetic, PGE2 substrate
Target sequence (P15428 whole entry, looked up): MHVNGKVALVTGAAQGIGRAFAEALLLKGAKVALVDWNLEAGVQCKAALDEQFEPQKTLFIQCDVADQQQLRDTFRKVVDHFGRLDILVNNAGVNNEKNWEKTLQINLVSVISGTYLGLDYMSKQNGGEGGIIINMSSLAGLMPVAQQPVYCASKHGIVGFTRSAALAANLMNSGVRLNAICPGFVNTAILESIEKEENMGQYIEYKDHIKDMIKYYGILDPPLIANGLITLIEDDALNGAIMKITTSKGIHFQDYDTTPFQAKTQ
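20 nM HPGD preincubated 15 min at room temperature with compound in 50 mM Tris-HCl pH 8, 0.01% Tween 20. Started with 1 mM NAD+ and 30 uM prostaglandin E2; NADH fluorescence (360/450 nm) read 5 times over 30-s intervals, last minus first.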
ALOX12 inhib – 12-hLO (ALOX12) enzyme inhibition. Potency, µM (highest dose often 57.1 µM), usual class: inhibitors. purified 12-hLO, xylenol orange hydroperoxide absorbance. 0.12% of 150,000 active; active = well fitted inhibition curve with a large enough effect; inconclusive = small, poorly fitted or top-dose-only effect; also: nearly all actives have a fitted effect of over 55% in size
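Xylenol orange chromogenic assay: hydroperoxide from 12hLO oxidises Fe(II), giving red-shifted Fe(III)-XO absorbance. Conditions: 150 nM enzyme, 40 uM arachidonic acid, 25 mM Hepes pH 7.0, 0.01% Triton X-100, 30 min, room temperature.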
Numbers stand for hits; i = inactive; ? = inconclusive; nt = no result shown; [ ] = another dose, or the depositor's remark. Compounds with a hit are over-represented: about 10% of the library has one in this group of screens. Unless noted, calls follow the shape of the dose curve; as a rule, active = well fitted inhibition curve with a large enough effect (not every such curve was filed as active); inconclusive = small, poorly fitted or top-dose-only effect, or another doubt; inactive = no such curve, though single readings can be large or run the other way.

SMILES	ALDH1A1 block	PNC inhibitor	LMNA splice mod	HPGD block	ALOX12 inhib
COc1cccc(CN(C)CC(=O)Nc2ccccc2C(C)C)c1	20µM	nt	i	nt	nt
N#C/C(=C\c1ccco1)Sc1nc2ccccc2s1	13µM	i	?	10µM	i
CCc1ccc(-c2csc(-c3cc4cc(Br)ccc4oc3=O)n2)cc1	nt	nt	i	nt	nt
CCOC(=O)c1c(NC(=O)CSc2nnc(Cc3ccccc3)o2)sc(C(C)=O)c1C	i	i	i	i	i
CCN(CCCNC(=O)Cn1ncc2c([nH]c3ccc(C)cc32)c1=O)Cc1ccccc1	nt	nt	i	nt	nt
COc1cccc2c(C)cc3nnc(SCC(=O)Nc4ccc(C)cc4)n3c12	nt	nt	i	nt	nt
Cc1ccccc1NC(=O)c1nc(S(C)(=O)=O)ncc1N(Cc1ccco1)Cc1sccc1C	nt	nt	i	nt	nt
N#Cc1ccccc1NC(=O)C(=O)NCCc1csc(-c2ccc(C(F)(F)F)cc2)n1	nt	nt	i	nt	nt
CC(CCc1ccccc1)NC(=O)/C=C/c1ccc(F)cc1 (centres undefined)	?	nt	i	nt	nt
c1coc(-c2nn3c(Cn4nnc5ccccc54)nnc3s2)c1	10µM	i	i	10µM	i
Cc1ccc(NC(=O)c2ccc3c(c2)C(=O)N(Cc2cccnc2)C3=O)c(C)c1	i	nt	i	nt	nt
c1ccc(-c2nn3c(C4CCCCC4)nnc3s2)nc1	?	i	i	i	i
N#CC1=C(SCc2ccccc2)NC2=C(C(=O)CCC2)C1c1ccc2c(c1)OCO2 (centres undefined)	?	i	?	i	i
Cc1cc(C=O)c(C)n1-c1ccc(N2CCOCC2)c([N+](=O)[O-])c1	2.5µM	nt	i	nt	nt
Cc1ccc2cc(CN(CCO)Cc3nnnn3Cc3ccc(F)cc3)c(=O)[nH]c2c1	20µM	?	i	i	i
CCn1c(SCC(=O)Nc2ccc3c(c2)OCCO3)nnc1-c1ccccn1	?	i	?	i	i
Cc1ccc(/C(N)=N/OC(=O)c2ccc(C)cc2Cl)cc1	i	i	i	?	i
O=C(Nc1ccc(N=Nc2ccccc2)cc1)c1cccc(Cl)c1	i	-111	i	i	i
Cn1c(CCNC(=O)c2ccco2)nc2cc(NS(=O)(=O)c3ccccc3)ccc21	20µM	i	i	i	i
CCOC(=O)c1c(C)oc2c1cc(O)c1ccccc12	i	i	i	i	i
O=C1c2ccccc2C(O)N1Cc1ccc2c(c1)OCO2 (centres undefined)	i	i	i	16µM	i
CCCC(=O)N1CCN(c2ccc(NC(=O)c3ccc(OCC)c([N+](=O)[O-])c3)cc2)CC1	i	i	i	i	i
CCOc1cccc2cc(C(=O)N3CCc4ccccc4C3)c(=O)oc12	i	i	i	4.5µM	i
O=C(NNc1ccc([N+](=O)[O-])cc1)C1CC2CCCC(C1)C2=O (centres undefined)	i	-109	i[0.0737 µM]	i	i
CC(C)(C)OC(=O)NCCCCC1=CC2=CC(=O)C(C)(OC(=O)C3CCCC3)C(=O)C2=CO1 (centres undefined)	i	nt	nt	i	i
SMILES	ALDH1A1 block	PNC inhibitor	LMNA splice mod	HPGD block	ALOX12 inhib
Cc1ccccc1NC(=S)NC1CCN(Cc2ccccc2)CC1	?	?	i	i	i
COC(=O)c1ccccc1NC(=O)C1CC(=O)N(c2ccc(C)c(C)c2)C1 (centres undefined)	18µM	?	i	i	i
COc1cc(C)ccc1OCCCOc1c(Cl)cccc1Cl	i	i	i	11µM	i
CCOc1ccc(C(=O)c2cccs2)cc1	i	i	i	16µM	i
CC(C)CCc1noc(CN2CCN(c3ccc(Cl)cn3)CC2)n1	4µM	nt	nt	nt	nt
CCc1cc2c(nc1CC)CCN(CC/C(C)=N/OCC[C@@H]1C=C[C@H](OC(C)=O)[C@H](COC(C)=O)O1)C2	i[13.5 µM]	nt	nt	nt	nt
COc1ccc(-c2nnc3ccc(SC(C(C)=O)C(C)=O)nn23)cc1OC	i	i	?	14.1µM	i
COc1ccc(-c2cc(C(=O)N3CCCc4ccccc43)no2)cc1	4µM	i	?	i	i
Cc1ccc(C(=O)CC2(O)C(=O)N(Cc3ccc4c(c3)OCO4)c3ccccc32)cc1 (centres undefined)	1.4µM	i	?	i	i
O=C(COc1ccccc1)NC(=S)Nc1cccc([N+](=O)[O-])c1	?	i	i	28µM	i
NS(=O)(=O)c1ccc(CCNC(=O)NC2(C(F)(F)F)Oc3ccccc3O2)cc1	i	-100	?	i	i
Oc1c(C(Nc2cccc(C(F)(F)F)c2)c2ccncc2)ccc2cccnc12 (centres undefined)	17.8µM	nt	?	nt	nt
O=C(NCCc1ccccc1)c1sc2ncccc2c1-n1cccc1	nt	nt	i	nt	nt
O=C(N/N=C/c1ccco1)c1cc(-c2cccc3ccccc23)n[nH]1	i	i	i[0.0737 µM]	25µM	i
COc1cccc(NC(=O)N2CCC(n3c(C)nc4cccnc43)CC2)c1	nt	nt	i	nt	nt
Cc1ccc2[nH]c3c(c2c1)CN(C(=O)CN1CCCc2ccccc21)CC3	2.8µM	i	i	22µM	i
COc1ccc(-c2nc3ccccc3n2Cc2ccccc2)cc1	?	?	i	?	i
CC/C(C)=N/Nc1cccc([N+](=O)[O-])c1	i	i	i	i	?
CCOc1ncccc1C(=O)OCC(=O)c1ccc(F)cc1	i	nt	?	nt	nt
O=S(=O)(NC1CCN(Cc2ccccc2)CC1)c1ccc2ccccc2c1	22µM	nt	i	nt	nt
CCN1C(=O)[C@H]2[C@@H]3[C@H](O)[C@H](O)CC(=O)[C@H]3CC[C@H]2C1=O	i[13.5 µM]	nt	nt	nt	nt
Cc1cc(C)cc(Nc2cc(C)nc3nc(-c4ccco4)nn23)c1	nt	nt	i	nt	nt
C[C@@H](C(=O)O)c1ccc(C(=O)c2ccccc2)s1	i	nt	?	14.1µM	i
Cc1cc(C(F)F)n2ncc(C(=O)NC3CCCCCC3)c2n1	13µM	i	i	22µM	i
CCOC(=O)c1sc(=S)sc1SCc1cccc(C(F)(F)F)c1	?	?	i	28µM	i
SMILES	ALDH1A1 block	PNC inhibitor	LMNA splice mod	HPGD block	ALOX12 inhib
O=C(CN1CCc2ccccc21)NCc1ccc2c(c1)OCO2	?	i	i	i	i
COc1cc(-c2cccs2)cc(=O)c2c(C)oc(C)c12	?	-96	?	i	?
COc1ccc(CNc2nc(-c3ccccc3)nn2C(=O)c2cccs2)cc1	25µM	i	i	i	i
CC(=O)[C@@H]1CC[C@@H]2[C@@H]3CC=C4C[C@H](OS(=O)(=O)O)CC[C@@]4(C)[C@H]3CC[C@]21C	nt	nt	nt	nt	i
C/C(=N/OCC(=O)Nc1ccc(C)cc1C)c1cccs1	i	i	i	7.9µM	i
CCOC(=O)CN1C(=O)c2ccccc2C1=O	i	?	i	i	i
Cc1c(/C(O)=C2/C(=O)C(=O)N(CCN3CCOCC3)C2c2ccccn2)cnn1-c1ccccc1 (centres undefined)	?	nt	i	nt	nt
O=C(NNC1CC(=O)N(c2ccccc2)C1=O)c1ccccc1Cl (centres undefined)	i	nt	nt	nt	nt
Cc1c(C(=O)N2CCCCCC2)oc2ccccc12	i	i	i	16µM	i
O=c1c(-c2ccc(Cl)cc2)nc2cnc(Nc3ccccc3)nc2n1C[C@H]1CCCO1	?	nt	i	nt	nt
Cn1cnnc1Sc1ccc(C(=O)NCCC23CC4CC(CC(C4)C2)C3)cc1[N+](=O)[O-]	2.8µM	i	i	i	i
COc1ccccc1C(=O)O/N=C(\N)c1ccccc1Cl	i	i	i	28µM	i
CCOc1cc(/C=C/C(=O)O)ccc1OCc1ccccc1	i	nt	?	nt	nt
O=C(CCC(=O)c1cccs1)c1cccs1	28µM	i	?	i	i
